Test results reported in PubChem BioAssay (EPA / NIEHS).
Where “and” joins values, the source holds several entries; their conditions need not be identical. Identical values can stand only once. Inconclusive results are not listed. Calls of active or inactive are those of the source. The calls were made as follows, unless noted: active = hit-call score of the fitted dose curve at least 0.9, where 1 is the maximum; inactive = score below 0.9.

Assays:
DIO3 (gene 1735) = experiment: CCTE_GLTED_hDIO3: CCTE's human Deiodinase 3 (DIO3) Inhibition Assay, Great Lakes Toxicology and Ecology Division (GLTED) Lab (AID 2284055; active = hit-call score of the fitted dose curve at least 0.9, where 1 is the maximum;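 as to AC50: potency is for inhibition seen as loss of released iodide signal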)
How it was run: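 Human type 3 deiodinase, expressed via adenovirus system, was exposed to test chemicals for 3 hours in a cell-free format. Released iodide was then determined spectrophotometrically by Sandell-Kolthoff; plates ran in triplicate.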

[1] = CCTE_Shafer_MEA_dev_network_spike_number: CCTE's Neural Network Formation Assay for Number of Network Spikes, Shafer Lab (AID 2284048);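 also: synchronized bursts across electrodes counted on days 5 7 9 12 and integrated as AUC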;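 as to AC50: fit as a loss of signal meaning fewer network spikes than DMSO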
How it was run: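 Rat cortical primary cultures on 48-well MEA (16 electrodes/well); continuous exposure DIV 0–12, full medium and treatment exchange DIV 5, 9. Readout: network spike count, AxIS adaptive detection, recordings DIV 5/7/9/12 collapsed to AUC; loss-of-signal fit, DMSO baseline.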

[2] = CCTE_Shafer_MEA_dev_network_spike_peak: CCTE's Neural Network Formation Assay for Mean Number of Electrodes in Network Spike, Shafer Lab (AID 2284049);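 as to AC50: fitted for loss of signal meaning fewer electrodes in network spikes than DMSO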
How it was run: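 Network-spike peak electrode count from recordings on days 5, 7, 9 and 12 was combined as trapezoidal area under the curve. Rat cortical cultures were treated continuously from plating, with compound renewed at each feed (DIV 5, 9); fits versus DMSO.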

[3] = CCTE_Shafer_MEA_dev_spike_duration_mean: CCTE's Neural Network Formation Assay for Mean Spike Duration, Shafer Lab (AID 2284051);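 also: mean network spike duration pooled as area under curve over DIV 5 to 12 recordings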;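 as to AC50: potency for a decrease in mean network spike duration versus DMSO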
How it was run: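 With DMSO as baseline, loss of mean network spike duration was scored from extracellular recordings of rat cortical neurons on MEA plates. Exposure spanned plating to DIV 12; the four recording days were collapsed into one AUC value.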

[4] = CCTE_Shafer_MEA_dev_network_spike_duration_std: CCTE's Neural Network Formation Assay for Standard Deviation of Network Spike Duration, Shafer Lab (AID 2284052);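 also: area under curve of spike duration SD across recording days 5 to 12; hits are decreases in network spike duration SD versus DMSO vehicle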
How it was run: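 Developing networks of rat cortical neurons were exposed over twelve days in vitro on 48-well MEA plates. Trapezoidal AUC of recordings (DIV 5–12) was analysed for signal loss relative to DMSO vehicle.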

[5] = CCTE_Shafer_MEA_dev_per_network_spike_spike_number_mean: CCTE's Neural Network Formation Assay for Mean Number of Spikes in a Network Spike, Shafer Lab (AID 2284053);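 as to AC50: fitted as decrease in spikes per network spike relative to DMSO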
How it was run: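 First, rat cortical cells (1.5 x 10^5/well) were seeded onto MEA wells; second, dosing began at plating and was refreshed on DIV 5 and 9; finally, network-spike spike counts across DIV 5–12 were summarized as AUC.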

[6] = CCTE_Shafer_MEA_dev_per_network_spike_spike_percent: CCTE's Neural Network Formation Assay for Percent of Spikes in a Network Spike, Shafer Lab (AID 2284054)
How it was run: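 Read-out: percent of spikes falling in a 0.05 s window at network-spike peak, from spontaneous MEA recordings on days 5, 7, 9 and 12; trapezoidal AUC; loss of signal versus DMSO. Rat cortical cultures, compound present throughout.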

[7] = CCTE_Shafer_MEA_dev_LDH: CCTE's Lactate Dehydrogenase Assay for Cytotoxicity in the Neural Network Formation Assay, Shafer Lab (AID 2284068; active = hit-call score of the fitted dose curve at least 0.9, where 1 is the maximum;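 also: exposure for twelve days from plating with re-dosing on DIV 5 and 9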)
How it was run: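 Developing rat cortical networks on MEA plates are exposed to compound for 12 days from plating. LDH activity is measured spectrophotometrically, with DMSO as baseline.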

[8] = UKN5_HCS_SBAD2_cell_viability: Viability Assessment in the University of Konstanz (UKN) Leist Lab Neurite Outgrowth Assay in human iPSC-derived immature Dorsal Root Ganglia Neurons (UKN5) (AID 2284056)
How it was run: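 iPSC-derived immature peripheral neurons (SBAD2) seeded on Matrigel with CHIR99021, SU5402 and DAPT, dosed 1 h later for 24 h. Viability from Hoechst H-33342 and calcein-AM live staining, high-content imaging; bidirectional fit versus DMSO.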

[9] = CCTE_Shafer_MEA_acute_AB: CCTE's Alamar Blue Assay for Cytotoxicity in the Neural Acute Assay, Shafer Lab (AID 2284069; active = hit-call score of the fitted dose curve at least 0.9, where 1 is the maximum;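 also: active compounds lower the viability signal compared with DMSO wells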)
How it was run: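 Cytotoxicity endpoint for acute MEA exposures of primary rat cortical neurons on day 13 or 15. Resazurin reduction is read fluorescently at 544/590 nm, with DMSO as the negative-control baseline.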

CCCCCC(C=O)=Cc1ccccc1
AC50 (DIO3 (gene 1735)): 16.4 µM (active)

Oc1ccc2cc(SSc3ccc4cc(O)ccc4c3)ccc2c1
AC50 (DIO3 (gene 1735)): 3.47 µM (active)

CCOc1ccc(N=Nc2ccc(C=Cc3ccc(N=Nc4ccc(OCC)cc4)cc3S(=O)(=O)O)c(S(=O)(=O)O)c2)cc1
AC50 (DIO3 (gene 1735)): 35.6 µM (active)

COCCOCCOCCO
outcome [1]: inactive
outcome [2]: inactive
outcome [3]: inactive
outcome [4]: inactive
outcome [5]: inactive
outcome [6]: inactive
outcome [7]: inactive

CCCCCCCCC=CCCCCCCCC1=NCCN1CCO
AC50 (DIO3 (gene 1735)): 3.92 µM (active)

COc1ccc(N=Nc2cc(C)c(N=Nc3ccc(S(=O)(=O)O)cc3)cc2OC)cc1
AC50 (DIO3 (gene 1735)): 100 µM (active)

C=C(C)C(=O)OCCOC1CC2CC1C1C=CCC21 (stereo not drawn)
AC50 (DIO3 (gene 1735)): 6.43 µM (active)

COCCc1ccc(OCC(O)CNC(C)C)cc1 (stereo not drawn)
outcome [1]: inactive
outcome [2]: inactive
outcome [3]: inactive
outcome [4]: inactive
outcome [5]: inactive
outcome [6]: inactive
outcome [7]: inactive

Oc1c(Cl)cc(Cl)c(Cl)c1Cc1c(O)c(Cl)cc(Cl)c1Cl
AC50 [1]: 830 nM (active) and 526 nM (active)
AC50 [2]: 1.19 µM (active) and 1.83 µM (active)
AC50 [3]: 1.66 µM (active) and 1.35 µM (active)
AC50 [4]: 972 nM (active) and 727 nM (active)
AC50 [5]: 809 nM (active) and 929 nM (active)
AC50 [6]: 1.03 µM (active) and 842 nM (active)
AC50 [8]: 73.5 µM (active)
AC50 [7]: 1.26 µM (active) and 1.25 µM (active)
outcome [9]: inactive

CCCCC(CC)COC(=O)c1ccc(O)cc1 (stereo not drawn)
AC50 (DIO3 (gene 1735)): 79.1 µM (active)

CC(C)CCCCCCCCCCCCCCC(=O)O
AC50 (DIO3 (gene 1735)): 19.4 µM (active)

C=C1CC[C@H](O)C/C1=C/C=C1\CCC[C@]2(C)[C@@H]([C@H](C)/C=C/[C@H](C)C(C)C)CC[C@@H]12
AC50 (DIO3 (gene 1735)): 2.3 µM (active)

FC(F)(F)COCC(F)(F)F
outcome [1]: inactive
outcome [2]: inactive
outcome [3]: inactive
outcome [4]: inactive
outcome [5]: inactive
outcome [6]: inactive

CCCCCCCCCCCCCCN(CCO)CCO
AC50 (DIO3 (gene 1735)): 7.58 µM (active)

CN(C)CCOC(C)(c1ccccc1)c1ccccn1 (stereo not drawn)
outcome [1]: inactive
outcome [2]: inactive
outcome [3]: inactive
outcome [4]: inactive
outcome [5]: inactive
outcome [6]: inactive
outcome [7]: inactive

CS(=O)(=O)OCCCCOS(C)(=O)=O
outcome [1]: inactive
outcome [2]: inactive
outcome [3]: inactive
outcome [4]: inactive
outcome [5]: inactive
outcome [6]: inactive

O=CCc1ccccc1
AC50 (DIO3 (gene 1735)): 74.8 µM (active)

CCCCCCCCCCCCCC(=O)OCC(O)CO (stereo not drawn)
AC50 (DIO3 (gene 1735)): 47.9 µM (active)

CCCCCCCCCCCCN1CCCCCC1=O
AC50 (DIO3 (gene 1735)): 89.2 µM (active)

Cc1cc(S(=O)(=O)O)ccc1N=Nc1c(O)ccc2ccccc12
outcome (DIO3 (gene 1735)): inactive

CCc1cc(Cc2cc(CC)cc(C(C)(C)C)c2O)c(O)c(C(C)(C)C)c1
AC50 (DIO3 (gene 1735)): 10.7 µM (active)

CCOC(=O)[C@@H](C)Oc1ccc(Oc2nc3ccc(Cl)cc3o2)cc1
AC50 (DIO3 (gene 1735)): 7.15 µM (active)
